# VP16 counter: counter-screen for ROR gamma inhibitors: Gal4-VP16 reporter. Drosophila S2 Gal4-VP16 UAS-luciferase, luminescence, 20 h. Potency, µM (series often up to 53.6 µM), for the others: at the top dose activity, negative = inhibition, hits mostly inhibitors. 310,000 tested, 3.5% active;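 note: Gal4-VP16 expression switched on by copper sulfate through the metallothionein promoter; nearly all actives have a fitted effect of over 50% in size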
# RORgamma inh: inhibitors of mouse ROR gamma transcriptional activity; 310,000 tested, 5.4% active; Drosophila S2 Gal4-RORgamma UAS-luciferase reporter, 20 h; Potency, µM (series often up to 53.6 µM), inactives show at the highest dose activity change, negative = inhibition, usual class: inhibitors; note: nearly all actives have a fitted effect of over 60% in size
# Target sequence (P51450 whole entry, looked up, the tested form may be a part): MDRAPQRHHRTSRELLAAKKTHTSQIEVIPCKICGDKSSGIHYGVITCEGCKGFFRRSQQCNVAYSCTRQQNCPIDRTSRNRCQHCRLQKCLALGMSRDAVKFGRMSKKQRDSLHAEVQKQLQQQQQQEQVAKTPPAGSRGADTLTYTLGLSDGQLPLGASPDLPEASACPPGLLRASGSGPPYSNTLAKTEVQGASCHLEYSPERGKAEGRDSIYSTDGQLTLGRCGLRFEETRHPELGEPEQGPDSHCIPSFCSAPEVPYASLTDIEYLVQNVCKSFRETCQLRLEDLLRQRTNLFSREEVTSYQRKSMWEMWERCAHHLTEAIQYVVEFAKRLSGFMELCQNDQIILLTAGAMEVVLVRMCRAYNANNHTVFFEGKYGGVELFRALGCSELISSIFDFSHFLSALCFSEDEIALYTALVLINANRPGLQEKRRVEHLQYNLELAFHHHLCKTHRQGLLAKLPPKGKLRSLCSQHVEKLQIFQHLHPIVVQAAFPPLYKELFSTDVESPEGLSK
#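 Drosophila S2 cells stably expressing Gal4-DBD/mouse RORγ fusion under metallothionein promoter plus UAS-luciferase; compound 1 h, then 700 uM CuSO4 induction for 20 h at ambient temperature; inhibition read as reduced luminescence.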
# Luc counter: Kinase-Glo luciferase inhibition (counter-screen); Kinase-Glo luciferase, ATP luminescence, 8 min; Potency, µM (top dose mostly 38.3 µM), without a hit: at the top dose activity change, negative = inhibition, most hits filed as inhibitors; 200,000 tested, 0.28% active; AID 1379; note: nearly all actives have a fitted effect of over 60% in size
#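 Light output from Kinase-Glo luciferase with luciferin and 10 uM ATP in 50 mM imidazole pH 7.2, KCl, MgCl2, Tween 20, BSA; compound pin-delivered, 8-min ambient incubation, then luminescence read.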
# * marks the source's active call; other numbers are inactive results; ? = inconclusive; · = no result shown; [ ] = another dose, or the depositor's remark. Rows were chosen to be rich in hits. Some 6.2% of all compounds tested hit in one or more screens of this group. Calls come from the whole dose curve; as a rule, active = well fitted curve in the direction sought with a large enough effect; inconclusive = small, poorly fitted or top-dose-only effect, or another doubt; inactive = no such curve, though single readings can be large; an effect the other way counts as inactive or inconclusive. % is set by controls: 0 for no effect and ±100 for the full control effect; potency is the fitted concentration of half-maximal effect.
SMILES,VP16 counter,RORgamma inh,Luc counter
O=C(NC1CCC1)C1CCC(=O)N(Cc2ccccc2F)C1 (stereo unspecified),0%,30%,·
COC(=O)c1ccc(CSc2nnc(Nc3ccc(C)cc3)s2)o1,-6%,11%,0%
COC(=O)CN(c1ccc(OCc2ccccc2)cc1)S(C)(=O)=O,8%,16%,-1%
COC(=O)c1sccc1S(=O)(=O)N1CCCC(N(C)CCc2ccccn2)C1 (stereo unspecified),-9%,15%,·
CC(C)(C)OC(=O)CNC(=O)c1[nH]cnc1C(=O)Nc1ccc(Cl)cc1,13µM*,4.5µM*,·
CC1(C)C(c2ccccc2)=NC(c2ccc(Br)cc2)N1O (stereo unspecified),11%,-30%,-3%
O=C(/C=C/c1cccc([N+](=O)[O-])c1)N1CCN(c2ccccn2)CC1,7%,-9%,·
NC1=NC(=Nc2cccc(S(N)(=O)=O)c2)c2ccccc21,0%,-19%,·
COC(=O)NC(=C(Cl)Cl)S(=O)(=O)c1ccccc1,18µM*,10µM*,0%
COc1cccc(CNC(=O)c2cc3c(C)nc4ccccc4c3o2)c1,?,32%,1%
N#CCOC(=O)/C=C/c1ccc2c(c1)OCO2,-22%,-2%,-18%
CCC(C)=O,-2%,1%,·
Cc1[nH]c2ccccc2c1C(=O)COC(=O)C1CC(=O)N(Cc2ccco2)C1 (stereo unspecified),1%,3%,0%
Cn1cc(/C=N/NC(=O)c2cccc([N+](=O)[O-])c2)c2ccccc21,?,0.5µM*,1%
O=C(N/N=C/c1ccccc1O)c1cccc2ccccc12,0.89µM*,1µM*,·
CC(C)CC(=O)NC(=S)Nc1nc(-c2cccc3ccccc23)cs1,13µM*,3.2µM*,-3%
NC(=O)c1cc(C(=O)c2ccccc2Cl)c[nH]1,-1%,11%,-2%
CCOc1ccc(N2C(=O)CC(Sc3nnnn3-c3ccccc3)C2=O)cc1 (stereo unspecified),?,4µM*,2%
Nc1c(C(=O)Nc2nccs2)sc2nc(-c3cccs3)cc(C(F)(F)F)c12,10µM*,?,1%
Cc1cc(C)cc(N(CC(=O)NC(C)(C)C)C(=O)CCC(=O)Nc2nccs2)c1,-1%,4%,·
COc1ccc(-c2nc3ccccn3c2CN2CCN(c3ccccc3F)CC2)cc1,-10%,-39%,1%
Cc1nc2ccc(NC(=O)c3ccc4ccccc4n3)cc2s1,15%,2%,-15%
COc1ccc(Cc2nc3ccc(C(=O)NCCc4ccccn4)cc3o2)cc1OC,-1%,33%,·
Oc1c(C(Nc2ccccn2)c2ccccn2)ccc2cccnc12 (stereo unspecified),2.2µM*,1.1µM*,13%
Cc1nc(-c2nc(CC(=O)NNC(=O)c3ccc(Cl)cc3)cs2)cs1,4%,-17%,·
SMILES,VP16 counter,RORgamma inh,Luc counter
O=C(/C=C/c1ccc(Br)cc1)c1ccc(NC(=O)c2ccco2)cc1,-19%,-2%,-1%
O=C(NC(Cc1c[nH]c2ccccc12)C(=O)O)/C(=C\c1ccc2c(c1)OCO2)NC(=O)c1ccccc1 (stereo unspecified),-4%,4%,·
Cc1ccc(NC(=O)N2CCN(c3ccccn3)CC2)cc1,-11%,?,-4%
Cc1cc(=S)[nH]c2ccccc12,-2%,?,-2%
Cc1ccccc1Oc1cc(-n2ncc(Cl)c(Cl)c2=O)ncn1,3.2µM*,1.1µM*,-1%
CN(Cc1ccccc1)c1nc(CN2CCOCC2)nc2scc(-c3ccccc3)c12,?,10µM*,2%
Cn1c(COc2ccc(Br)cc2)nnc1SC1CCc2ccccc2C1=O (stereo unspecified),?,22µM*,-3%
Fc1ccc(NC(=S)NCc2ccc3c(c2)OCO3)cc1,?,11µM*,1%
COc1ccc(/C=N/OC/C(O)=C(\C#N)c2nc3ccccc3[nH]2)cc1OC,?,-23%,-3%
Cn1c2ccccc2c2nnc(SCC(N)=O)nc21,4%,-2%,·
O=[N+]([O-])c1cccc(/C=N/n2c(-c3cccnc3)n[nH]c2=S)c1,-27%,?,0%
CC(C)C(c1nnnn1C(C)(C)C)N1CCOCC1 (stereo unspecified),4%,2%,-3%
CSc1cccc(CNC(=O)C2CCC(=O)N(CC3CCCCC3)C2)c1 (stereo unspecified),6%,24%,·
c1nc2n(n1)C1=C(CCCC1)C1(CCCCC1)N2,?,2.5µM*,-3%
Clc1ccc(-n2nnnc2SCc2c(-c3ccccc3)nc3sccn23)cc1,6.3µM*,?,-2%
N#C/C(=C\c1ccc(C(=O)O)cc1)c1ccccn1,?,-10%,-13%
O=C(NCc1cccc(Cl)c1)c1cnn2c1NC(c1ccco1)CC2C(F)(F)F (stereo unspecified),-4%,23%,-1%
COc1ccccc1NC(=O)C(C)N1C(=O)c2ccccc2C1=O (stereo unspecified),-11%,-33%,·
COC(=O)c1ccc(N/N=C/c2cc([N+](=O)[O-])cc(OC)c2O)cc1,0%,2%,1%
O=C(Nc1ccc(CN2CCOCC2)cc1)c1cc2ccccc2o1,?,11µM*,1%
COc1ccccc1NC(=O)c1nnn(CC(=O)Nc2cccc(SC)c2)c1N,?,6.3µM*,13%
Cc1nc(SC(C)C(=O)NC2CCCCC2C)c2c(C)c(C)sc2n1 (stereo unspecified),0%,-44%,·
COC(=O)[C@@]1(Cc2ccc(F)cc2)[C@H]2c3cc(C(=O)N4CCCC4)n(CCN4CNCC4=O)c3C[C@H]2CN1C(=O)c1ccccc1,-15%,17%,-1%
COc1ccc(CN2CCC(n3nccc3NC(=O)C3CC3)CC2)cc1O,-5%,0%,·
C/C(=N/NC(=O)c1ccccn1)c1ccco1,?,10µM*,7.1µM*
SMILES,VP16 counter,RORgamma inh,Luc counter
C=CCSc1nc2ccccc2c(=O)n1Cc1ccco1,·,·,-1%[7.66 µM]
O=S(=O)(Nc1cc(Sc2cccc3cccnc23)c(O)c2ccccc12)c1ccc(F)cc1,2.5µM*,1.3µM*,-1%
C(=N\Nc1ncnc2sc3c(c12)CCC3)/c1cccs1,5µM*,2.5µM*,6%
Cc1c(O)c(CN2CCCCC2)cc2c1oc(=O)c1ccccc12,-1%,-22%,0%
Cc1nc([N+](=O)[O-])c(Sc2nc3ccccc3[nH]2)n1Cc1ccccc1,?,10µM*,5%
CCOC(=O)/C=C1\NC(C)(C)Cc2cc(OC)c(OC)cc21,1%,-1%,-3%
CCOC(=O)CN1NC2(CCCCCCC2)NC1=S,-18%,4µM*,·
Oc1ccccc1-c1cc(-c2ccc3c(c2)OCCO3)n[nH]1,?,3.2µM*,-7%
COCC(=O)Nc1ccc(Br)cc1C,8%,9%,-4%
CC(C)NC(=O)CS(=O)(=O)c1ccccc1,-12%,-13%,·
Cc1ccc(S(=O)(=O)Nc2nc3ccccc3nc2Nc2cccc(S(=O)(=O)N3CCCC3)c2)cc1,-10%,?,1%
COC(=O)c1c(NC(=S)Nc2cc(OC)c(Cl)cc2OC)sc2c1CCCCC2,?,17%,-1%
Cc1cc(=O)oc2cc(OCC(=O)Nc3ccccc3C(=O)O)ccc12,2%,-6%,·
NC(=S)N/N=C/c1ccc2ccccc2c1,?,?,-1%
C=CCn1c(CCn2c3ccccc3c3ccccc32)n[nH]c1=S,3.2µM*,4µM*,-2%
